# Measured values published in ChEMBL document CHEMBL3988442, “University of Dundee, Small-Polar-MMV Screening Library” (2021).
# For some of these results: Potency and affinity values are given separately.
# Assays:
# Design in all cases: scale not given: direction of the effect not stated beside the values
# [1] = biological target: Protein translocase subunit SecA (Escherichia coli (strain K12)) (UniProt P10408); assay: Assay to Identify E. coli SecA ATPase Inhibitors; assay type: functional; details: 30 µM
# [2] = biological target: T1, Ubiquitin-activating enzyme e1, putative (Leishmania donovani (strain BPK282A1)) (UniProt E9BSI1); assay: Leishmania donovani Ubiquitin Activating Enzyme (LdE1); assay type: functional; details: 30 µM
# T1 sequence (whole entry): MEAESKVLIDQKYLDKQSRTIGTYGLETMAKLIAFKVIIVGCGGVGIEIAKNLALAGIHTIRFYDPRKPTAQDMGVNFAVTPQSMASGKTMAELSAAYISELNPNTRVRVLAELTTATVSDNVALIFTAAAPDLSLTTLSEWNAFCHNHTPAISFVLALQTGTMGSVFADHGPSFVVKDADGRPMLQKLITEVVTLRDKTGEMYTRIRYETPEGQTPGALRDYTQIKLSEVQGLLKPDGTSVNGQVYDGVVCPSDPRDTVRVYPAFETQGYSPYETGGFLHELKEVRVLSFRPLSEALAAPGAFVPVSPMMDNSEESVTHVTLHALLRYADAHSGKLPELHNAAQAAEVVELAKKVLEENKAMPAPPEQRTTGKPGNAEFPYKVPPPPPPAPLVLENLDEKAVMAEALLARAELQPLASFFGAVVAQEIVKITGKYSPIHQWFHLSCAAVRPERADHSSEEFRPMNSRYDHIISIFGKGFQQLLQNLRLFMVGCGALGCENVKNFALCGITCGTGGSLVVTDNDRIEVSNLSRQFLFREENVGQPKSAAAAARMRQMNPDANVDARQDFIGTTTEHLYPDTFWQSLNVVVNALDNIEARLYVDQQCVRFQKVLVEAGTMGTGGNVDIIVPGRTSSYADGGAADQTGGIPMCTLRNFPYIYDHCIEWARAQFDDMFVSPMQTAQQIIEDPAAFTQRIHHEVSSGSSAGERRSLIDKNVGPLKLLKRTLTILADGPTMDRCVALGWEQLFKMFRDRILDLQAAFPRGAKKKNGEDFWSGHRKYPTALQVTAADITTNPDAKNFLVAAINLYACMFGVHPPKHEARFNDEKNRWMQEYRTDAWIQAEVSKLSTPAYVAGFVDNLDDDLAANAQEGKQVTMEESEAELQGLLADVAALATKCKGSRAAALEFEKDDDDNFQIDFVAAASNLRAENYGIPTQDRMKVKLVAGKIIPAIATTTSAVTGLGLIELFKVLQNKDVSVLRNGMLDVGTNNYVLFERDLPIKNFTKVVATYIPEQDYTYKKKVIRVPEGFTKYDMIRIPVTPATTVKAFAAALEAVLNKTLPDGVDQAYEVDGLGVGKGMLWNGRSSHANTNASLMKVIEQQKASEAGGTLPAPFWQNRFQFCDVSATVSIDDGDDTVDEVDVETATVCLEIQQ
# [3] = biological target: AMP-activated protein kinase, AMPK (Homo sapiens) (UniProt P54646+O43741+P54619+Q9UGJ0+Q9Y478+Q13131+Q9UGI9); assay: AMP-dependent Kinase enzyme assay. An in vitro enzyme assay that detects ADP turnover that is directly proportional to AMPK activity. This uses naive AMPK that is activated during the assay with MK-8722; assay type: functional; details: 30 µM
# [4] = biological target: Sialic acid-binding Ig-like lectin 9 (Homo sapiens) (UniProt Q9Y336); assay: Hs-Siglec9 ALPHAscreen SOP 20170721; details: 10 µM
# [5] = tested on: Trypanosoma cruzi; assay: Trypanosoma cruzi phosphomannomutase and mannose-1-phosphate guanylyltransferase assay; assay type: functional; details: 10 µM
# [6] = biological target: T2, Arginase-2, mitochondrial (Homo sapiens) (UniProt P78540); assay: in vitro enzyme assay to detect the production of urea directly proportional to the activity of Arginase II; assay type: functional; details: 33.3 µM; note: in the data most compounds retested in dose-response had high values
# T2 sequence (whole entry): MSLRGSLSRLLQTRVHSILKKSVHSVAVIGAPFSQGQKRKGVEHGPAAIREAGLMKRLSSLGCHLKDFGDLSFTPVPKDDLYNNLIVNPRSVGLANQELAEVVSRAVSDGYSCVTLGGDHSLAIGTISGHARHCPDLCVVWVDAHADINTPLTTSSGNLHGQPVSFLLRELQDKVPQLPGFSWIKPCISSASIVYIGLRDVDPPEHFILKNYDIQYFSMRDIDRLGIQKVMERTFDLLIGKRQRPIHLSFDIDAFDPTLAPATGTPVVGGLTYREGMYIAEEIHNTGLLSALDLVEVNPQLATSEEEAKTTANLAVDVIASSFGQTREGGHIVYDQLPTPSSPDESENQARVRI
# [7] = biological target: T3, Proteasome subunit beta (Trypanosoma cruzi) (UniProt O96673); assay: Trypanosoma cruzi proteasome chymotrypsin-like activity (TcProtChymo) assay.; note: in the data most compounds retested in dose-response had high values; assay type: functional; details: 9.37 µM
# T3 sequence (whole entry): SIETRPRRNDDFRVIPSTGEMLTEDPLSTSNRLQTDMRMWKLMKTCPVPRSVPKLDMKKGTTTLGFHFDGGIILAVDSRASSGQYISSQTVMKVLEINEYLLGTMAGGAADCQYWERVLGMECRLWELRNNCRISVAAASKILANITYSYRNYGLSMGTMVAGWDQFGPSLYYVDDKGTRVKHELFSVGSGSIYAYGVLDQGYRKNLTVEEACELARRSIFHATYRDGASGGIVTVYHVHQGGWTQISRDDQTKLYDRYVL
# [8] = species on record: Homo sapiens; assay: To identify inhibition of the IFN signalling (Jak-Stat) pathway via expression of an eGFP reporter gene under the control of an IFN-stimulated response element (ISRE) containing MxA promoter.; assay type: functional; details: 30 µM
# [9] = biological target: T4, Tyrosyl-tRNA synthetase, putative (Trypanosoma cruzi (strain CL Brener)) (UniProt Q4DSP6); assay: Trypanosoma cruzi tyrosyl tRNA synthetase (TcYRS) _High Tyrosine SOP; assay type: functional; details: 30 µM; note: in the data most compounds retested in dose-response had high values
# T4 sequence (whole entry): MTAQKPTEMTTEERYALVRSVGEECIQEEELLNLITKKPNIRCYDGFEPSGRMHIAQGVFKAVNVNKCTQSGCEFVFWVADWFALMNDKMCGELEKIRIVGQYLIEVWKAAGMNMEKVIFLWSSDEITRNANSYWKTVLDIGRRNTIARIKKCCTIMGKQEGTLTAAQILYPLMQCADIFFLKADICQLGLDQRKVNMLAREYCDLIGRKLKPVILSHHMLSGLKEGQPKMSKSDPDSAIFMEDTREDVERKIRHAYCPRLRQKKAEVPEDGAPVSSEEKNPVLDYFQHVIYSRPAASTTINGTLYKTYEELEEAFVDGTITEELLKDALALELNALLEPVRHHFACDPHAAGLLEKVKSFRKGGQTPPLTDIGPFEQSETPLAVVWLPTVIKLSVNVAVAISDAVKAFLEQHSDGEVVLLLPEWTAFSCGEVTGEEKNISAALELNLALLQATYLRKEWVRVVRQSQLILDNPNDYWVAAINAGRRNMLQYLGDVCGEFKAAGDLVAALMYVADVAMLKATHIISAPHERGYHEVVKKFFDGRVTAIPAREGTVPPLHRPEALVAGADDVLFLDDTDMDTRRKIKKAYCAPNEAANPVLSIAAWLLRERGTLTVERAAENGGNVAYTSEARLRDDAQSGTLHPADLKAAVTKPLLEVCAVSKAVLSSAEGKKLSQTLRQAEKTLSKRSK
# [10] = biological target: T4, Tyrosyl-tRNA synthetase, putative (Trypanosoma cruzi (strain CL Brener)); assay: Trypanosoma cruzi tyrosyl tRNA synthetase (TcYRS) SOP; assay type: functional; details: 30 µM
# [11] = biological target: Chromo domain-containing protein 1 (Saccharomyces cerevisiae (strain ATCC 204508 / S288c) (Baker's yeast)) (UniProt P32657); assay: ScCHD-1 Enzyme Inhibition Assay; assay type: functional; details: 30 µM; note: in the data most compounds retested in dose-response had high values
# Chain of Chromo domain-containing protein 1 (Saccharomyces cerevisiae (strain ATCC 204508 / S288c) (Baker's yeast)) (P32657 whole entry, the tested form may be a part): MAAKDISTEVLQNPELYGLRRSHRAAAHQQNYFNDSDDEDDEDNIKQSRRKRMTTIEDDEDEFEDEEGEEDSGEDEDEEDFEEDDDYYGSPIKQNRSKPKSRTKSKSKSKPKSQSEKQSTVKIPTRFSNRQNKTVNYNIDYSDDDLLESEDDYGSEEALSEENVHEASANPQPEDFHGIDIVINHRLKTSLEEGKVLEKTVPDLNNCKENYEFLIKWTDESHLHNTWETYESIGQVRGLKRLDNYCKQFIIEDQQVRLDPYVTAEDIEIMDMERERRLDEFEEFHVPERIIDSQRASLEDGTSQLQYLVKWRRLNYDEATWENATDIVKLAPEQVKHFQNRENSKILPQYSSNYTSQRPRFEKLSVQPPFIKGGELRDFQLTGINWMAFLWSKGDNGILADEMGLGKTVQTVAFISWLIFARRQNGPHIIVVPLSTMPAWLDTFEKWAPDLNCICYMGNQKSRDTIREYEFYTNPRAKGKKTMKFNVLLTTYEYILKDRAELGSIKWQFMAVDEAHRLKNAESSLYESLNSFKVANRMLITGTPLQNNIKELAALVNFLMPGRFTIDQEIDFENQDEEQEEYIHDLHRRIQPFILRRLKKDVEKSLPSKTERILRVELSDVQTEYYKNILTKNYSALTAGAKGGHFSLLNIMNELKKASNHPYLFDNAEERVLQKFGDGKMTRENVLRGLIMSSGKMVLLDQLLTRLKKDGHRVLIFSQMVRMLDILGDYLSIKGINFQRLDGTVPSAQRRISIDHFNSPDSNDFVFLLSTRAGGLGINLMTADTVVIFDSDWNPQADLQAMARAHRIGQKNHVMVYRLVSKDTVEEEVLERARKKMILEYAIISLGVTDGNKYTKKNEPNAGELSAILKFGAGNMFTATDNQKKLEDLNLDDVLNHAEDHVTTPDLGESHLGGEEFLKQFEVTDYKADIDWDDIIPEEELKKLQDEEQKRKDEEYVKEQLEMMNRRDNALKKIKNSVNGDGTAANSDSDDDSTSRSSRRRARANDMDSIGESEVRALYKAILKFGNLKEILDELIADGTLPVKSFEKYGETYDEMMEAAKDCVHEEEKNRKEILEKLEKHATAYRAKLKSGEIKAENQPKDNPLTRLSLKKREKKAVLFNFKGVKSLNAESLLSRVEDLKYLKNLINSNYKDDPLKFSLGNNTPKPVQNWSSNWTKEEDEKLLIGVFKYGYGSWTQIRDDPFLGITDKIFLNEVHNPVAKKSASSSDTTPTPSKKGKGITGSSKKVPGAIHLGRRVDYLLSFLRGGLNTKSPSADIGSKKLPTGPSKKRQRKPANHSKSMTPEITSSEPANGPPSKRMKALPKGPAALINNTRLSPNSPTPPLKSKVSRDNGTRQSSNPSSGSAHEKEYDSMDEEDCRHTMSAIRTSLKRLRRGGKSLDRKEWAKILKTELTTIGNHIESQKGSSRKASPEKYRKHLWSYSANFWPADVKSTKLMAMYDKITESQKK
# Chain of Protein translocase subunit SecA (Escherichia coli (strain K12)) (P10408 whole entry): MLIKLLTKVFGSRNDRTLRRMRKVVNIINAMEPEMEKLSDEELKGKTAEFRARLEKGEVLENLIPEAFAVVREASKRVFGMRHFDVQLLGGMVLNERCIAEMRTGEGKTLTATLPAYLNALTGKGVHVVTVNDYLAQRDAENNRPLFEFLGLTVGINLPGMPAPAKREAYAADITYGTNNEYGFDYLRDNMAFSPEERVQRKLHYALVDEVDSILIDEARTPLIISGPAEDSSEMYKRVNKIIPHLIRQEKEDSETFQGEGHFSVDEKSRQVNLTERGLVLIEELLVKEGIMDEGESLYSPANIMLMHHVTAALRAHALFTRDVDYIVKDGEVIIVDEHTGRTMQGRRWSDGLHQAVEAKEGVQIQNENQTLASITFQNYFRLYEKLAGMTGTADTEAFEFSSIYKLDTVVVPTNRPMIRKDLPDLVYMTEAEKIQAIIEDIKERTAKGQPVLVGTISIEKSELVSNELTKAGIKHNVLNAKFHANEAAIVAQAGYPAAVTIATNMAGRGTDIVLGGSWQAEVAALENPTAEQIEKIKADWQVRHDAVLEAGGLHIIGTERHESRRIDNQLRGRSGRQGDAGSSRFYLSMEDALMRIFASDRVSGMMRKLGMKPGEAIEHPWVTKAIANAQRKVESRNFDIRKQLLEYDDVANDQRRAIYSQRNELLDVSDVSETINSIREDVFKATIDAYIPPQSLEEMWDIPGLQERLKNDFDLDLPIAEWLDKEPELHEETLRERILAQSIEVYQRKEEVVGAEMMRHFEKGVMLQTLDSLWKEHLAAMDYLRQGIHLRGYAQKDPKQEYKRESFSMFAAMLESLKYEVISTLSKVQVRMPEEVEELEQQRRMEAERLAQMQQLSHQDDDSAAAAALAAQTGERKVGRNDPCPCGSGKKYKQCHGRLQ
# Chain of Sialic acid-binding Ig-like lectin 9 (Homo sapiens) (Q9Y336 whole entry): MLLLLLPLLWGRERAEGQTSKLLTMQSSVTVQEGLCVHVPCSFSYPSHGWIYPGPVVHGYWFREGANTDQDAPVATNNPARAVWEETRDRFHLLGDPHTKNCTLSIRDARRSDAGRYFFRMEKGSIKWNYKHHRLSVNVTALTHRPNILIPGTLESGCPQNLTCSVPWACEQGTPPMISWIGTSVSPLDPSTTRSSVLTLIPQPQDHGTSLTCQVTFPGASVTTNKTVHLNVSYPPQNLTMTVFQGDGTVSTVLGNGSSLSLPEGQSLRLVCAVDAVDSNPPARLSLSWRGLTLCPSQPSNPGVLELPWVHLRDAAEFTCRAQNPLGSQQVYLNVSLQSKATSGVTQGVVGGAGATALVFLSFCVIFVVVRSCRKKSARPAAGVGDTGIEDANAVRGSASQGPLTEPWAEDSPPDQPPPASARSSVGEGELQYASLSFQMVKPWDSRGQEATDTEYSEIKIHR
SMILES,Percent Effect [1] [%],Percent Effect [2] [%],Percent Effect [3] [%],Percent Effect [4] [%],Percent Effect [5] [%],Percent Effect [6] [%],Percent Effect [7] [%],Percent Effect [8] [%],Percent Effect [9] [%],Percent Effect [10] [%],Percent Effect [11] [%]
O=C(CC1CC1)NCc1cn2c(n1)CN(CC1CC1)CC2,-3.1,13.3,16.6,-9.15,-3.54,1.63,10.7,3.1,-3.19,8.97,-5.22
O=C1CCC2(CCN(c3ncc(F)cn3)CC2)N1CCN1CCCC1,-2.97,7.79,-0.558,-6.43,-2.07,1.94,21.4,12.5,1.06,3.85,-7.84
CC(C)n1c(=O)nc2n1C(=O)N(c1ccccc1)C2,-3.47,18.4,-0.93,-3.33,0.682,-4.73,14.7,-2.62,6.38,18.2,-9.74
CCCNC(=O)c1cc2c([nH]c1=O)CC(c1cccs1)CC2=O (stereo not given),0.191,14.7,13.3,3.54,3.34,-0.88,7.58,21,-4.23,12.8,-7.37
CN(Cc1nnc2n1CCC2)C(=O)NCCc1ccc2c(c1)OCO2,-3.06,21.6,-5.22,-0.223,-5.38,-2.4,10.6,18.3,7.39,16.1,-6.24
Nc1cc(N2CCCC2c2cnccn2)ncn1 (stereo not given),-0.532,9.46,-1.66,-2.65,2.96,-5.34,14.8,2.07,8.6,14.3,-13.1
COc1c(CNC(c2ccc(F)cc2)C(C)(C)C)c(C)nn1C (stereo not given),-1.68,5.26,-4.48,2.41,-6.01,-7.28,4.84,30.8,0.49,-4.88,-5.33
Cc1cc(C)n(CC2CCCN2C(=O)CCCNc2ncccn2)n1 (stereo not given),-3.06,5.26,1.29,7.88,3.01,1.15,5.68,-8.34,6.37,9.76,-0.0349
O=c1oc(-c2ccc(F)cc2)nn1CN1CCN(C2CCCC2)CC1,-3.25,18.2,2.12,-0.647,-2.25,-3.56,7.6,-3.58,9.71,19.5,-6.38
Cc1ccc(C(CNCC2CC2)N2CCOCC2)s1 (stereo not given),4.94,8.11,-0.221,3.49,-6.05,1.67,11.9,26.7,9.9,8.54,-6.06
Cc1nc(C)n(CC2CN(Cc3cccnc3)CCO2)n1 (stereo not given),-3.52,21.1,-7.06,-5.07,-2.33,2.52,6.85,-13.4,9.36,23.5,-5.32
Cc1ncc(-c2nc3cc(S(=O)(=O)N4CCCC4)ccc3n2C)cn1,-5.62,5.48,12.1,-7.83,0,6.36,2.13,14.1,6.45,15,-1.23
COc1c(CNCc2ccc(CN(C)C)cc2)c(C)nn1C,3.12,-1.27,3.93,0.303,3.79,4.95,9.26,-11.7,-3.12,2.53,-2.72
N#Cc1cn(C2CC2)c(=O)n(CC(O)c2ccc(OC(F)F)cc2)c1=O (stereo not given),-5.26,15.8,-4.7,7.1,6.01,0,11.2,3.44,0.49,17.1,-12.4
COCc1ccc(CNC(=O)C2=NN(c3ccccc3)C(=O)CN2)cc1,-0.976,5.41,6.06,-1.63,-9.09,1.24,14,53.6,3.23,13.6,-4.43
CCCN1CCCn2nc(CNC(=O)CCc3scnc3C)cc2C1,-2.71,20.8,-13.3,19.9,3.98,8.39,16.7,-7.34,5.26,17.9,-7.37
O=C(Cc1ccsc1)NCC1OCCc2cn(CC3CC3)nc21 (stereo not given),-2.34,7.79,4.36,-0.104,-3.06,4.52,9.92,10.1,8.47,8.97,-0.722
Cc1nc(CCNC(=O)NC2CCN(c3ncccn3)CC2)cs1,-1.83,11,-4.69,4.09,1.19,-1.6,16,22.2,11.5,21,0.13
Cc1noc(CN2Cc3ccccc3CC2c2nnc(C)o2)n1 (stereo not given),-3.16,5.2,6.26,12.5,3.23,1.9,5.58,8.44,2.86,7.06,3.28
CCC(C)CNc1ccc2oc(COC)nc2c1 (stereo not given),7.14,32.4,-44.5,7.84,-5.08,6.67,20.9,42.4,-6.93,-11,4.53
